Key:
Conditions in all cases: concentration: 1 μM, replicates: in singlicate; n = 1
FGR = system: FGR
FLT1 = system: FLT1
FLT3-autoinhibited = system: FLT3-autoinhibited
FLT3 = system: FLT3
FLT4 = system: FLT4
FRK = system: FRK
FYN = system: FYN
GAK = system: GAK
GCN2(Kin.Dom.2,S808G) = system: T1, GCN2(Kin.Dom.2,S808G)
T1 construct: gene EIF2AK4

GRK1 = system: GRK1
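Further: KINOMEscan kinase panel screen.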

Row | SMILES | %Inh (FGR) [%] | %Inh (FLT1) [%] | %Inh (FLT3-autoinhibited) [%] | %Inh (FLT3) [%] | %Inh (FLT4) [%] | %Inh (FRK) [%] | %Inh (FYN) [%] | %Inh (GAK) [%] | %Inh (GCN2(Kin.Dom.2,S808G)) [%] | %Inh (GRK1) [%]
1 | Nc1nc(-c2ccccc2F)c(-c2ccnc3ccccc23)s1 [GW560459] | 7 | 30 | 0 | 25 | 0 | 0 | 39 | 79 | 6 | 0
2 | Nc1nccc2scc(-c3ccc4c(c3)CCN4C(=O)Cc3ccccc3)c12 [GSK2576924] | 22 | 22 | 3 | 0 | 21 | 0 | 33 | 0 | 0 | 4
3 | COc1ccc(CNC(=O)NC2CCN(c3ccnc(Nc4ccc(F)cc4)n3)C2)cc1 (stereo not shown) [GSK1379706] | 19 | 21 | 0 | 16 | 0 | 14 | 20 | 19 | 4 | 5
4 | COc1cc(Nc2nccc(N3CCC(NC(=O)C(C)c4ccc(Cl)cc4)C3)n2)cc(OC)c1OC (stereo not shown) [GSK1379757] | 26 | 40 | 0 | 25 | 7 | 0 | 0 | 0 | 0 | 0

Reference: publication PMC5540273 (PLoS ONE, 2017)
